The results in this text go back to PubChem BioAssay (EPA / NIEHS).

Values joined by “and” are separate entries in the source; they are usually repeats but may differ in a detail not shown here. Equal entries are not always repeated. Some compounds were tested as several samples or in several runs, with calls that do not always agree. Active and inactive are the calls of the source. Rule for the calls: active = hit-call score of the fitted dose curve at least 0.9, where 1 is the maximum; inactive = score below 0.9.

Read-out in test [1]: Monocyte Chemoattractant Protein-1 (MCP1), CCL2 (gene 6347)
The test can be described thus: BSK_3C_MCP1: BioMAP Diversity Plus: 3C Assay for Monocyte Chemoattractant Protein-1 (MCP1) Biomarker Activity (AID 2283017). The settings on record: primary human endothelial cells (HUVEC); actives raise or lower the signal. The essentials: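 Primary human umbilical vein endothelial cells (3C system) were exposed to test chemical for 24 h, after which MCP-1 was quantified by ELISA. Activity was fitted bidirectionally against DMSO as negative control and baseline.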

Read-out in test [2]: Human Leukocyte Antigen - DR isotype (HLADR), HLA-DRA (gene 3122)
The test can be described thus: BSK_3C_HLADR: BioMAP Diversity Plus: 3C Assay for Human Leukocyte Antigen - DR isotype (HLADR) Biomarker Activity (AID 2283019). The settings on record: primary human endothelial cells (HUVEC); actives raise or lower the signal. The essentials: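 Primary human umbilical vein endothelial cells (3C system) were dosed with compound and cell-surface HLA-DR was quantified by ELISA at 24 h. Activity was fitted bidirectionally against DMSO as negative control and baseline.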

Read-out in test [3]: Interleukin-8 (IL8), CXCL8 (gene 3576)
The test can be described thus: BSK_3C_IL8: BioMAP Diversity Plus: 3C Assay for Interleukin-8 (IL8) Biomarker Activity (AID 2283020). The settings on record: primary human endothelial cells (HUVEC); actives raise or lower the signal. The essentials:
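HUVEC, 3C stimulation; 24 h compound exposure; IL-8 read by ELISA; gain or loss of signal fitted relative to DMSO control.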

Test [4] is described as follows: BSK_3C_SRB: Viability Assessment in the BioMAP Diversity Plus: 3C Assay (AID 2283023).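 Note: fitted both ways against DMSO so a hit may be signal rise or drop.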 The settings on record: primary human endothelial cells (HUVEC). The procedure, abridged:
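Primary human umbilical vein endothelial cells in the 3C system were read 24 h after compound dosing. Total protein was stained with 0.1% sulforhodamine B after 10% TCA fixation and read at 560 nm, with bidirectional fitting against DMSO as baseline.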

Read-out in test [5]: Matrix Metallopeptidase 1 (MMP1), MMP1 (gene 4312)
The test can be described thus: BSK_BE3C_MMP1: BioMAP Diversity Plus: BE3C Assay for Matrix Metallopeptidase 1 (MMP1) Biomarker Activity (AID 2283024). The settings on record: primary human bronchial epithelial cells; actives raise or lower the signal. The essentials:
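ELISA read-out of MMP1 in human lung bronchial epithelial primary cultures, 24 h post-dose; bidirectional curve fit vs DMSO baseline, gain or loss of signal scored.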

Read-out in test [6]: Pselectin, SELP (gene 6403)
The test can be described thus: BSK_4H_Pselectin: BioMAP Diversity Plus: 4H Assay for Pselectin Biomarker Activity (AID 2283026). The settings on record: primary human endothelial cells (HUVEC); actives raise or lower the signal. The procedure, abridged: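 HUVEC, 24 h chemical exposure; P-selectin read by ELISA. Bidirectional curve fit vs DMSO baseline; gain or loss of signal scored.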

Test [7] is described as follows: BSK_4H_SRB: Viability Assessment in the BioMAP Diversity Plus: 4H Assay (AID 2283027).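 For AC50: curves fitted both ways versus DMSO so AC50 may be loss or gain.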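 Note: cells exposed to compound for 24 h before staining.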 The settings on record: primary human endothelial cells (HUVEC). The essentials: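 Cytotoxicity read-out in primary human endothelial cells: after 24 h compound exposure, cells were TCA-fixed (10%), stained with 0.1% SRB and absorbance taken at 560 nm. Values fitted in both directions relative to DMSO.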

Test [8] can be described thus: BSK_BE3C_SRB: Viability Assessment in the BioMAP Diversity Plus: BE3C Assay (AID 2283028).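 For AC50: fitted both ways so AC50 may mark signal gain or loss versus DMSO.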 The settings on record: primary human bronchial epithelial cells. The procedure, abridged: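 Human primary bronchial epithelial cells were exposed to test chemicals for 24 h. Total protein in parallel cultures was then measured by staining with 0.1% sulforhodamine B after 10% TCA fixation, with absorbance read at 560 nm. Activity was fitted bidirectionally against DMSO.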

Read-out in test [9]: Thrombomodulin, THBD (gene 7056)
The test can be described thus: BSK_3C_Thrombomodulin: BioMAP Diversity Plus: 3C Assay for Thrombomodulin Biomarker Activity (AID 2283029). The settings on record: primary human endothelial cells (HUVEC); actives raise or lower the signal. The procedure, abridged: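 HUVEC, 3C conditions; compound 24 h; thrombomodulin by ELISA; bidirectional curve fit vs DMSO baseline; parallel SRB total-protein staining for cytotoxicity.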

Read-out in test [10]: Vascular endothelial growth factor receptor 2 (Homo sapiens) (UniProt P35968)
The test can be described thus: BSK_4H_VEGFRII: BioMAP Diversity Plus: 4H Assay for Vascular endothelial growth factor receptor 2 (VEGFR2) Biomarker Activity (AID 2283031).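 For AC50: cell-surface VEGFR2 protein level quantified by ELISA.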 The settings on record: primary human endothelial cells (HUVEC); actives raise or lower the signal. The procedure, abridged:
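Primary human umbilical vein endothelial cells in the BioMAP 4H system were dosed with test chemical, and 24 h later VEGFRII was measured by ELISA. Activity was fitted bidirectionally against DMSO as negative control and baseline.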

Read-out in test [11]: Vascular cell adhesion molecule 1 (VCAM1), VCAM1 (gene 7412)
The test can be described thus: BSK_4H_VCAM1: BioMAP Diversity Plus: 4H Assay for Vascular cell adhesion molecule 1 (VCAM1) Biomarker Activity (AID 2283033).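 For outcome: cell-surface VCAM-1 protein measured by ELISA.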 The settings on record: primary human endothelial cells (HUVEC); actives raise or lower the signal. The essentials: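 HUVEC, 24 h post-dose; VCAM-1 by ELISA. Bidirectional curve fit vs DMSO baseline. Parallel SRB total-protein stain (0.1% SRB after 10% TCA fixation, 560 nm) for cytotoxicity.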

Read-out in test [12]: Interferon-gamma inducible Protein 10 (IP10), CXCL10 (gene 3627)
The test can be described thus: BSK_BE3C_IP10: BioMAP Diversity Plus: BE3C Assay for Interferon-gamma inducible Protein 10 (IP10) Biomarker Activity (AID 2283034). The settings on record: primary human bronchial epithelial cells; actives raise or lower the signal. The essentials:
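ELISA readout of IP-10 in BE3C system: primary human bronchial epithelial cells, 24 h post-dosing; bidirectional curve fit vs DMSO baseline.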

Read-out in test [13]: Interleukin-6 (IL6), IL6 (gene 3569)
The test can be described thus: BSK_CASM3C_IL6: BioMAP Diversity Plus: CASM3C Assay for Interleukin-6 (IL6) Biomarker Activity for (AID 2283040). The settings on record: primary human coronary artery smooth muscle cells; actives raise or lower the signal.

Read-out in test [14]: Interleukin-8 (IL8), CXCL8 (gene 3576)
The test can be described thus: BSK_CASM3C_IL8: BioMAP Diversity Plus: CASM3C Assay for Interleukin-8 (IL8) Biomarker Activity (AID 2283042).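 Note: IL-8 protein level quantified by ELISA.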 The settings on record: primary human coronary artery smooth muscle cells; actives raise or lower the signal.

Read-out in test [15]: Human Leukocyte Antigen - DR isotype (HLADR), HLA-DRA (gene 3122)
The test can be described thus: BSK_CASM3C_HLADR: BioMAP Diversity Plus: CASM3C Assay for Human Leukocyte Antigen - DR isotype (HLADR) Biomarker Activity (AID 2283043).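 Note: cell-surface HLA-DR protein level quantified by ELISA.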 The settings on record: primary human coronary artery smooth muscle cells; actives raise or lower the signal.

Read-out in test [16]: Macrophage colony-stimulating factor (MCSF), CSF1 (gene 1435)
The test can be described thus: BSK_CASM3C_MCSF: BioMAP Diversity Plus: CASM3C Assay for Macrophage colony-stimulating factor (MCSF) Biomarker Activity (AID 2283044).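 Note: M-CSF protein amount quantified by ELISA after 24 h exposure.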 The settings on record: primary human coronary artery smooth muscle cells; actives raise or lower the signal.

Read-out in test [17]: Low-density lipoprotein receptor (LDLR), LDLR (gene 3949)
The test can be described thus: BSK_CASM3C_LDLR: BioMAP Diversity Plus: CASM3C Assay for Low-density lipoprotein receptor (LDLR) Biomarker Activity (AID 2283045).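 Note: LDLR protein level on the cell surface quantified by ELISA.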 The settings on record: primary human coronary artery smooth muscle cells; actives raise or lower the signal.

Read-out in test [18]: Monocyte Chemoattractant Protein-1 (MCP1), CCL2 (gene 6347)
The test can be described thus: BSK_CASM3C_MCP1: BioMAP Diversity Plus: CASM3C Assay for Monocyte Chemoattractant Protein-1 (MCP1) Biomarker Activity (AID 2283046).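 Note: MCP-1 level quantified by ELISA 24 h after dosing.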 The settings on record: primary human coronary artery smooth muscle cells; actives raise or lower the signal.

Test [19] can be described thus: BSK_CASM3C_Proliferation: Cell Proliferation Assessment in the BioMAP Diversity Plus: CASM3C Assay (AID 2283047).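 Note: sulforhodamine B total protein stain as relative cell number at 560 nm; sub-confluent cells exposed 48 h before staining; fitted both ways against DMSO so gain or loss of cell number.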 The settings on record: primary human coronary artery smooth muscle cells.
Read-out in test [20]: Monokine induced gamma interferon (MIG), CXCL9 (gene 4283)
The test can be described thus: BSK_CASM3C_MIG: BioMAP Diversity Plus: CASM3C Assay for Monokine induced gamma interferon (MIG) Biomarker Activity (AID 2283048).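 Note: MIG protein level measured by ELISA.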 The settings on record: primary human coronary artery smooth muscle cells; actives raise or lower the signal.

`O=C(O)CCCc1ccc(N(CCCl)CCCl)cc1`: the AC50 in test [1] was 20 µM (active) and 28.2 µM (active); in test [2] it was 15.8 µM (active) and 13.4 µM (active); in test [4] it was 20 µM (active); in test [6] it was 13.6 µM (active) and 20 µM (active); in test [7], 20 µM (active); in test [11], 27.1 µM (active) and 25.4 µM (active). The AC50 is 16.2 µM (active) and 20 µM (active) in test [12]; 15.8 µM (active) and 20 µM (active) in test [13]; 20 µM (active) in [14]; 15.9 µM (active) and 20 µM (active) in test [15]; 17 µM (active) and 15.7 µM (active) in test [16]; 20 µM (active) in [17]. Further, the AC50 in test [18] is 24 µM (active) and 20 µM (active); in [19] it was 20 µM (active) and 1.6 µM (active); in test [20], 30.8 µM (active) and 20 µM (active). Besides, the outcome in [3], in [5], in [8], in [9], in test [10] and in test [17] was inactive.
On to `O=C1C(Cl)=C(Cl)C(=O)C(Cl)=C1Cl`, for which the AC50 was 12.4 µM (active) in [1]; 6.64 µM (active) in test [2]; 20 µM (active) in [3]; 4.97 µM (active) in [4]; 33.9 µM (active) in test [5]; 12.8 µM (active) in test [6]. Besides, the AC50 in test [7] is 11.9 µM (active); in test [9] it was 5.02 µM (active); in test [10] it was 34.3 µM (active); in test [11], 13.5 µM (active); in test [12], 33.2 µM (active); in [13] it was 20 µM (active). The AC50 in [15] is 14.4 µM (active); in [16], 20 µM (active); in test [18], 20 µM (active); in test [19], 5.78 µM (active); in test [20] it was 29.1 µM (active). Besides, the outcome in test [8], in [14] and in test [17] was inactive.
Turning to `CC(C)(C)C(O)C(Oc1ccc(-c2ccccc2)cc1)n1cncn1` (stereo unspecified), the AC50 in [1] is 32.1 µM (active); in [2], 30.6 µM (active); in [4], 31.7 µM (active); in test [6] it was 29.7 µM (active); in test [7], 31.6 µM (active); in [10], 34.7 µM (active). Also, the AC50 was 31.5 µM (active) in [11]; 6.71 µM (active) in test [12]; 30.9 µM (active) in test [13]; 31.3 µM (active) in test [15]; 20 µM (active) in test [16]; 20 µM (active) in test [17]. Moreover, the results for the AC50 in test [18] and in [19] were 29.2 µM (active) and 26.3 µM (active), respectively. Further, the outcome in test [3], in test [5], in [8], in [9], in test [14] and in test [20] was inactive.
On to `O=[N+]([O-])O`, for which the result in test [1], in test [2], in test [3], in [4], in test [5] and in test [6] was inactive. The result in test [7], in test [8], in [9], in test [10], in [11] and in test [12] was inactive. In addition, the result in [13], in [14], in test [15], in [16], in [17] and in [18] was inactive. In addition, the result in [19] and in [20] was inactive.
With `CC(C)COP(=O)(OCC(C)C)OCC(C)C`, the result in [1], in test [2], in test [3], in test [4], in test [5] and in [6] was inactive. In addition, the outcome in test [7], in [8], in test [9], in test [10], in [11] and in [12] was inactive. The result in test [13], in [14], in test [15], in test [16], in [17] and in test [18] was inactive. Besides, the outcome in [19] and in test [20] was inactive.
Consider `c1ccc(Nc2ccc3ccccc3c2)cc1`, for which the AC50 was 26 µM (active) in test [1]; 31.1 µM (active) in test [2]; 31.9 µM (active) in [3]; 30.2 µM (active) in test [4]; 32.5 µM (active) in [7]; 30 µM (active) in test [8]. The AC50 in test [11] is 29.5 µM (active); in test [12], 20 µM (active); in test [16] it was 20 µM (active); in test [19], 31.7 µM (active). Also, the result in test [5], in test [6], in [9], in test [10], in test [13] and in test [14] was inactive. Also, the outcome in [15], in [17], in test [18] and in [20] was inactive.
As for `CCCCCCCCCCCC#N`, the AC50 in [1] was 36.2 µM (active); in test [2], 28.6 µM (active); in test [3], 20.6 µM (active); in [4] it was 34.1 µM (active); in test [6] it was 20.6 µM (active); in test [7] it was 30.3 µM (active). The AC50 in [10] and in [11] was 20.6 µM (active) in each case. Also, the result in test [5], in test [8], in test [9], in test [12], in test [13] and in test [14] was inactive. The outcome in test [15], in test [16], in [17], in test [18], in [19] and in test [20] was inactive.
